Results: PubChem BioAssay (NCI)
This is part of a sample that, as a whole, favours compounds with a hit. Of some 83,000 tested, about 20% had one in any assay.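 Note: values are percent growth. 100 is the growth of untreated cells, values between 100 and 0 indicate rising inhibition; between -100 and 0 indicates cell death.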 Unmarked numbers belong to inactive results. Activity calls are given as the source filed them. Rule for the calls: active = growth percent below 10; inactive = the rest.

These compounds were tested on 786-0 renal (assay: NCI-60 one-dose screen, 48 h (100 = growth as untreated, 0 = no growth, -100 = all killed)). Settings: 10 µM unless noted.
In the case of `COc1ccc(Cn2cc3c(c2-c2ccccc2)CCc2cnoc2-3)cc1`, the growth is reported as 19.4%. `CC(C)(C)n1cc(-c2ccnc(NCCCNS(=O)(=O)c3ccc(C(F)(F)F)cc3)c2)c(-c2cccc(F)c2)n1` showed a growth of 88.3%. Work on `O=C(/C=C/c1ccccc1)c1ccc(Nc2nc(Nc3ccc(F)cc3)nc(Nc3ccc(Cl)cc3)n2)cc1` yielded a growth of 86.8%. In the case of `COc1ccc2c(c1)/C(=N/c1n[nH]c(=S)s1)C(=O)N2`, the growth is reported as 105%. Work on `Cc1ccc2nc(NC(=O)CSc3nc(-c4ccccc4)c(C#N)c4nnnn34)sc2c1` yielded a growth of 114%. In the case of `N=C(N)c1ccc(-c2ccc(-c3cc(Cl)cc(Cl)c3)s2)nc1`, the growth is reported as 79.6%. `COc1ccc(Oc2nc(Nc3ccc(N4CCOCC4)cc3)ncc2NC(=O)Nc2cc(OC)cc(OC)c2)cc1` showed a growth of 22.5%. Work on `CCCCNc1cc(-c2cn[nH]c2-c2cc(C)cc(OC)c2)nc(-c2cccnc2)n1` yielded a growth of 68.2%.

The compounds below were run on COLO 205 colon in the same assay as above. Settings: 10 µM unless noted.
`N#CSc1c[nH]c2cccc(/C=C/C(=O)/C=C(O)/C=C/c3cccc4[nH]cc(SC#N)c34)c12` was tested, and the growth was -77.7% (active). `COCCn1cc(-c2csc(-c3c[nH]c4ccc(Br)cc34)n2)c2cccnc21` showed a growth of 24.9%. With `N#CC1CCc2c(c(-c3ccc4nc(N)sc4c3)nc3ccc4[nH]ncc4c23)C1` (configuration not stated) the growth was 40.5%. `NS(=O)(=O)c1ccc(-c2cc(-c3nnc(SCC(=O)Nc4ccc(C(=O)/C=C/c5ccc(Cl)cc5)cc4)n3-c3ccccc3)c3ccccc3n2)cc1` gave a growth of 103%. Work on `O=C(Nc1cc(Cl)ccc1O)c1cccc(Nc2ccnc(C(F)(F)F)c2)c1` yielded a growth of 90.9%. `CC/C(Cc1ccccc1)=C(\c1ccc(OCCCN(C)C)cc1)c1ccc(OC(=O)NCc2ccccc2)cc1` was tested, and the growth was 4.67% (active). In the case of `Clc1c(Cl)[n+](Cc2ccc3ccccc3c2)cn1Cc1ccc2ccccc2c1`, the growth is reported as -73.9% (active). `CSC(SC)=C(C#N)c1nc2ccccc2s1` was tested, and the growth was 112%. With `O=C(CN1CCCCCC1)Nc1nc2ccc(NCc3ccc(Cl)cc3)cc2s1` the growth was 109%. Compound `CCC1S/C(=N\N=C(\C)c2cc3cc(Cl)ccc3o2)N(c2ccccc2)C1=O` (configuration not stated) has a growth of 118%. Compound `Cc1ccc(C)c(/C=C2\CN(C(=O)OC(C)(C)C)C/C(=C\c3cc(C)ccc3C)C2=O)c1` has a growth of 30.9%. `COc1ccc(-c2n[nH]c(=O)c3nc(NC(=S)Nc4ccc(Oc5ccccc5)cc4)sc23)cc1` showed a growth of 113%. `O=C1/C(=C\c2ccccn2)c2ccccc2N1c1c(Cl)cccc1Cl` was tested, and the growth was -16.1% (active). In the case of `Cc1ncc(C(=O)Nc2ccc(CN3CCN(C)CC3)c(C(F)(F)F)c2)cc1C#Cc1cnc(N)c2ncccc12`, the growth is reported as 1.6% (active). For `CNC(=O)c1cc(Oc2ccc3c(c2)sc2nc(-c4ccc(OC)cc4)cn23)ccn1`, the growth was 0.159% (active). `O=C1Nc2c(C(=O)O)cccc2/C1=N/c1n[nH]c(=S)s1` was tested, and the growth was 118%. For `COC(=O)c1ccc(NC(=O)Nc2ccc(C(=O)OC)cc2)cc1`, the growth was 104%. `COc1ccc(/C=C/C(c2cc(OC)c(OC)c(OC)c2)n2ccnc2)cc1O` (configuration not stated) was tested, and the growth was 89.8%. For `Cc1nc2sc(C(=O)Nc3cccc(Br)c3C)c(N)c2cc1C(O)c1ccccc1` (configuration not stated), the growth was -51.6% (active). With `C=C1C(=O)O[C@H]2[C@H]1CC/C(COC(=O)/C=C/C(=O)OC/C1=C/CC[C@@]3(C)O[C@H]3[C@H]3OC(=O)C(=C)[C@@H]3CC1)=C\CC[C@@]1(C)O[C@@H]21` the growth was 11.3%. In the case of `COc1ccc(-c2ccc(-c3ccc(C(=N)N)nc3)s2)cc1Cl`, the growth is reported as -56% (active). For `COc1cc(/C=N/Nc2ccc(Br)cc2)cc(OC)c1OC`, the growth was 86.9%. For `C#CCOc1cccc(-c2ncnc3cc(NC(=O)C=C)ccc23)c1`, the growth was 24.4%. `O=c1ccc(=O)n(-c2nc(-c3ccc([N+](=O)[O-])cc3)cs2)[nH]1` showed a growth of 105%. For `CCCCCCCCCCCCCCCCCC1=NC(C)(C)CN1CC(C)O` (configuration not stated), the growth was 34%. Work on `CC1=C(C(=O)Nc2nc(-c3ccc(Cl)cc3)cs2)[C@H](c2ccc(O)cc2)NC(=O)N1` yielded a growth of 110%. In the case of `O=C(Cn1nnc2ccccc21)N/N=C/c1c[nH]c2ccccc12`, the growth is reported as 37.2%. With `Cn1c(=O)c2[nH]c(SCC(=O)Nc3ccc(C(=O)/C=C/c4ccccc4Cl)cc3)nc2n(C)c1=O` the growth was 117%. For `O=c1nc(-c2ccccc2)c2cc(-c3ccc(C(F)(F)F)nc3)ccc2[nH]1`, the growth was 105%.
